Screens as filed in PubChem BioAssay.
In the library only some 22% were active in any assay of this set; here they are far more common.
LmPK inhibitor – inhibitors of Leishmania mexicana pyruvate kinase | Q27686 | purified LmPK, Kinase-Glo ATP luminescence, 1 h | Potency, µM (highest dose often 57.5 µM), most hits filed as inhibitors | 290,000 compounds, 0.37% hits | AID 1721
Target sequence (Q27686 whole entry, looked up): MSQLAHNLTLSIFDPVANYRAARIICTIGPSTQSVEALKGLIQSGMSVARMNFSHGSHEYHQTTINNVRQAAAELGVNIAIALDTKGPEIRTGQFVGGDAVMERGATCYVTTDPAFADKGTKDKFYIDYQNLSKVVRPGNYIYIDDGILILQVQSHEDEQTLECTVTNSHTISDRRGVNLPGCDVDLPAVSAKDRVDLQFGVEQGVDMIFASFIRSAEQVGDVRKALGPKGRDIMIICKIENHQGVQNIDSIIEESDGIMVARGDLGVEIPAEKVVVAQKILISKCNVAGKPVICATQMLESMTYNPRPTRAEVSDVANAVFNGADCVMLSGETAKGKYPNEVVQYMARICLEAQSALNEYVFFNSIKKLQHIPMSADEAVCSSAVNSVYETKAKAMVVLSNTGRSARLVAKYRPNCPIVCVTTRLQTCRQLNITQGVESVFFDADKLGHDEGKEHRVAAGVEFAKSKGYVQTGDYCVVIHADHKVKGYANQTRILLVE
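0.1 nM LmPK, 0.5 mM PEP, 0.1 mM ADP; 50 mM imidazole pH 7.2, 7 mM MgCl2, 50 mM KCl; 1 h RT. Kinase-Glo luminescence readout, normalized to no-enzyme (full inhibition) and uninhibited wells.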
Pf growth 96h – P. falciparum growth inhibition at 96 hours | P. falciparum luciferase reporter growth, 96 h | Potency, µM (series often up to 28.7 µM), actives largely listed as inhibitors | 320,000 compounds, 6.9% hits | AID 504834
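Infected RBCs, 2% Hct / 0.05% parasitemia final; luciferase-reporter P. falciparum; cpd 96 h, 37 C, 5% CO2; luciferase detection reagent; luminescence.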
Cycloheximide cs – affects cycloheximide protein synthesis inhibition readout, counter-screen. 300,000 compounds, 12% hits. AID 2314. max response, %. cell reporter, cycloheximide protein synthesis inhibition counterscreen; in the data active = max response mostly above about 13%, no sharp cut-off; inactive = mostly below about 14%; note: read at 38.3 µM for the half of the compounds with a filed dose
Pf growth 48h – inhibits P. falciparum growth in the first generation, 48 h; P. falciparum luciferase growth in erythrocytes, 48 h; Potency, µM (titrated, usually from 28.7 µM), hits mostly inhibitors; 310,000 compounds, 5.9% hits
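Firefly luciferase activity from engineered P. falciparum reports growth; inhibitors lower the luminescent signal. Cultures contained 2% hematocrit erythrocytes at 0.1% final parasitemia.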
Shiga toxin inh – inhibitors of Shiga toxin in Vero cells | Vero cells, Shiga toxin protein synthesis inhibition reporter | 290,000 compounds, 9.2% hits | inhibition, % at 38.7 µM | AID 2315; in the data active = inhibition mostly above about 28%, no sharp cut-off; inactive = mostly below about 43%
Of the large screens only hits and unclear results are named; the others gave an inactive call. Unless noted, calls come from the whole dose curve; as a rule, active = well fitted inhibition curve with a large enough effect; inconclusive = small, poorly fitted or top-dose-only effect, or another doubt; inactive = no such curve, though single readings can be large or run the other way.

COC(=O)c1scc(C)c1S(=O)(=O)Nc1ccc(C)cc1	Pf growth 96h 12µM, Pf growth 48h inconclusive
CC1(CCc2ccccc2)NC(=O)N(CC(=O)Nc2ccc3c(c2)OCCO3)C1=O (stereo not given)	none
COc1ccc(-c2ccc(OC)c([C@H]3[C@@H]4C=CCC[C@@]4(C)C(=O)N3Cc3ccccc3)c2)cc1OC	Pf growth 96h 11.7µM, Pf growth 48h 8.28µM
Cc1cc(NC(=O)c2ccc(Cl)cc2)no1	Cycloheximide cs 32, Shiga toxin inh 59
O=S(=O)(N1CCCCC1)N1CCN(c2ccc(F)cc2)CC1	none
CCCSc1nc2cc(OC)c(OC)cc2c(=N)n1CCCN1CCOCC1	Pf growth 96h 4.7µM, Pf growth 48h 12µM
CCOc1ccc(CCNC(=O)C2CCCN(c3nn4c(=O)cc(C)nc4s3)C2)cc1OCC (stereo not given)	Pf growth 96h 0.147µM, Pf growth 48h inconclusive
NC(=O)c1cc[n+](CC2=C(C(=O)[O-])N3C(=O)[C@@H](NC(=O)Cc4cccs4)[C@@H]3SC2)cc1	none (no result: LmPK inhibitor, Cycloheximide cs, Shiga toxin inh)
CCC(=O)Nc1ccc(NC(=O)CSc2nnnn2-c2ccc3c(c2)OCCO3)cc1	none
NC(=O)C1CCN(c2oc(/C=C/c3ccccc3)nc2S(=O)(=O)c2ccccc2)CC1	Pf growth 96h inconclusive, Pf growth 48h inconclusive
COc1ccc(C(=O)c2oc3ccc(OC)cc3c2N)cc1	Pf growth 96h inconclusive, Cycloheximide cs 29.4, Shiga toxin inh 69.8
COc1ccc(/C=N/n2cnnc2)cc1Cn1nc(C)c([N+](=O)[O-])c1C	none
COc1ccc(/C=N/NC(=O)c2ccc(N)cc2)cc1Cn1cc([N+](=O)[O-])cn1	Pf growth 96h 12µM
COc1cc(NC(=S)NCCc2ccccc2)c(OC)cc1NC(=O)CC(C)C	Pf growth 96h inconclusive
CC(=O)Nc1ccc(S(=O)(=O)N2C(C)CCCC2C)cc1 (stereo not given)	none
Cc1cc(C)c2c(N)c(C(=O)N/N=C/c3cccs3)sc2n1	Cycloheximide cs 53.5, Shiga toxin inh 91.9
CCCNC(=S)Nc1cc2oc3ccccc3c2cc1OC	Pf growth 96h 3.3µM, Pf growth 48h inconclusive
CCn1c(NC(=O)c2cccs2)nc2ccccc21	Cycloheximide cs 47, Pf growth 48h inconclusive (no result: Pf growth 96h)
O=C(N/N=C/c1ccccn1)c1ccc([N+](=O)[O-])cc1	Pf growth 96h 8.28µM, Cycloheximide cs 36.4, Pf growth 48h inconclusive, Shiga toxin inh 100.0
CC1CCCCN1S(=O)(=O)c1ccc(N(C(=O)c2cnccn2)C(C(=O)NC2CCCCC2)c2cccs2)cc1 (stereo not given)	Pf growth 96h 8.3µM, Pf growth 48h 12µM
CO/N=C/c1ccc(N2CCN(C(=O)c3ccc(Cl)cc3Cl)CC2)c([N+](=O)[O-])c1	none
O=C(CN1C(=O)CSc2ccc(S(=O)(=O)N3CCCCC3)cc21)NCc1ccccc1	Pf growth 96h 4.15µM
Cc1cc(C)cc(NC(=O)C2CCN(S(=O)(=O)c3ccc4c(c3)NC(=O)C(C)S4)CC2)c1 (stereo not given)	Pf growth 96h inconclusive, Pf growth 48h inconclusive
CCN1CCc2nc3ccccc3c(C(=O)Nc3ccc(F)cc3)c2C1	Pf growth 96h inconclusive, Pf growth 48h 2.1µM
C[C@H](Cc1nc2c(cnn2-c2ccccc2Cl)c(=O)[nH]1)C(F)(F)F	none (no result: LmPK inhibitor, Pf growth 96h, Pf growth 48h)
CN(CC(=O)Nc1cccc(F)c1)C(=O)COc1cccc2c1OC(C)(C)C2	Pf growth 96h inconclusive, Pf growth 48h inconclusive
O=C(CCNC(=O)c1ccc(Br)cc1)Nc1nc2ccccc2[nH]1	none (no result: LmPK inhibitor, Cycloheximide cs, Shiga toxin inh)
Oc1ccc(C=Nc2cccc3ccccc23)c(O)c1	Cycloheximide cs 14.2
COc1ccc(CN(C(=O)c2snc(C(N)=O)c2N)C(CC(C)C)C(=O)NC2CCCCC2)cc1 (stereo not given)	Pf growth 96h inconclusive, Pf growth 48h 12µM
NNC(=O)c1csc(-c2ncc(C(F)(F)F)cc2Cl)n1	none
CN1CCN(/N=C/c2ccc(Cl)c(Cl)c2)CC1	Cycloheximide cs 38, Shiga toxin inh 84
CCOC(=O)CNC(=O)c1sc(NC(=O)c2cccc(F)c2)nc1C	Cycloheximide cs 26, Shiga toxin inh 66 (no result: Pf growth 48h)
CN(C(=O)CCc1nc(-c2ccccc2F)no1)c1ccccc1	Cycloheximide cs 41, Pf growth 48h inconclusive, Shiga toxin inh 98
FC(F)(F)c1cc(-c2cccs2)nc2cc(-c3cccs3)nn12	Pf growth 96h inconclusive, Pf growth 48h inconclusive
CCOc1cc(N2CCOCC2)c(OCC)cc1NC(=O)CCS(=O)(=O)c1ccc(Cl)cc1	Pf growth 96h 7.38µM, Pf growth 48h inconclusive
C#CCN1C(=O)C2(OCCO2)c2ccccc21	Pf growth 96h inconclusive
CCC1(c2ccccc2)NC(=O)N(CC(=O)NNC(=O)c2ccc(F)cc2)C1=O (stereo not given)	none (no result: LmPK inhibitor, Cycloheximide cs, Shiga toxin inh)
CN(C)c1ccc(/C=C(/NC(=O)c2ccccc2)C(=O)N2CCCC2)cc1	none
CC/C(C)=N/Nc1cccc([N+](=O)[O-])c1	none
O=C(O)c1ccc(-c2ccccn2)s1	Cycloheximide cs 44.7, Shiga toxin inh 29.1
CCCCSCCCNC(=O)c1cn(C)c2ccc(S(=O)(=O)N3CCCC3)cc2c1=O	Pf growth 96h 10.4µM, Pf growth 48h inconclusive
